The text below walks through data of PubChem BioAssay (EPA / NIEHS).

Inconclusive results are not listed. The source made the active and inactive calls. The calls were made as follows, unless noted: active = hit-call score of the fitted dose curve at least 0.9, where 1 is the maximum; inactive = score below 0.9.

The nature of experiment [1]: BSK_3C_Proliferation: Cell Proliferation Assessment in the BioMAP Diversity Plus: 3C Assay (AID 2283006).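 As to AC50: potency may reflect either rise or fall in cell number versus DMSO.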 Conditions: primary human endothelial cells (HUVEC). The procedure, abridged:
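HUVEC, sub-confluent; 48 h chemical exposure; 10% TCA fix, 0.1% SRB stain, A560 total protein. Gain or loss of signal fitted both directions vs DMSO control.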

The nature of experiment [2]: BSK_3C_Vis: BioMAP Diversity Plus: 3C Assay for Morphology Visualization (AID 2283025).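 Also: fitted both ways so gain or loss versus DMSO counts.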 Conditions: primary human endothelial cells (HUVEC). The essentials: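 HUVEC, 3C system; light microscopy of morphology at 24 h post-dose. Bidirectional fit vs DMSO baseline. Secondary readout, background-control function.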
Read-out in experiment [3]: Transforming growth factor beta 1 (TGFb1), TGFB1 (gene 7040)
Put plainly: BSK_BE3C_TGFb1: BioMAP Diversity Plus: BE3C Assay for Transforming growth factor beta 1 (TGFb1) Biomarker Activity (AID 2283036;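 also: TGF-b1 protein level measured by ELISA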). Conditions: primary human bronchial epithelial cells; actives raise or lower the signal. The procedure, abridged: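 Read-out: ELISA for TGF-b1 in primary human bronchial epithelial cultures, 24 h post-dose. Bidirectional curve fitting vs DMSO control; gain or loss of signal both scored.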

Read-out in experiment [4]: Transforming growth factor beta 1 (TGFb1), TGFB1 (gene 7040)
As to the kind of experiment: BSK_KF3CT_TGFb1: BioMAP Diversity Plus: KF3CT Assay for Transforming growth factor beta 1 (TGFb1) Biomarker Activity (AID 2283072). Conditions: primary human keratinocytes with fibroblasts; actives raise or lower the signal. The essentials:
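Read-out: ELISA for TGF-b1 in keratinocyte/foreskin fibroblast human skin co-culture, 24 h after dosing; bidirectional curve fit vs DMSO baseline; gain or loss of signal scored.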

Read-out in experiment [5]: CD40, CD40 (gene 958)
As to the kind of experiment: BSK_LPS_CD40: BioMAP Diversity Plus: LPS Assay for CD40 Biomarker Activity (AID 2283076). The settings on record: primary human HUVEC with PBMC; actives raise or lower the signal. The essentials: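 HUVEC plus PBMC co-culture stimulated with LPS; CD40 quantified by ELISA 24 h after compound dosing. Fitting was bidirectional relative to DMSO. SRB staining of parallel cultures flagged overt cytotoxicity.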

Read-out in experiment [6]: Tumor necrosis factor (Homo sapiens) (UniProt P01375)
Put plainly: BSK_LPS_TNFa: BioMAP Diversity Plus: LPS Assay for Tumour Necrosis Factor alpha (TNFa) Biomarker Activity (AID 2283085).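 As to AC50: TNFa protein level quantified by ELISA in the co-culture.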 The settings on record: primary human HUVEC with PBMC; actives raise or lower the signal. The procedure, abridged:
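HUVEC/PBMC co-culture, LPS-stimulated; 24 h post-dose; TNFa by ELISA; gain or loss of signal fitted bidirectionally vs DMSO baseline.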

Read-out in experiment [7]: Vascular cell adhesion molecule 1 (VCAM1), VCAM1 (gene 7412)
As to the kind of experiment: BSK_LPS_VCAM1: BioMAP Diversity Plus: LPS Assay for Vascular cell adhesion molecule 1 (VCAM1) Biomarker Activity (AID 2283086). Conditions: primary human HUVEC with PBMC; actives raise or lower the signal. The essentials: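 ELISA read-out of VCAM-1 at 24 h post-dosing in an LPS-driven HUVEC/PBMC primary human co-culture; gain or loss of signal fitted bidirectionally against DMSO baseline. Cytotoxicity tracked in parallel cultures by SRB total-protein staining.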

Read-out in another experiment: CD38, CD38 (gene 952)
As to the kind of experiment: BSK_SAg_CD38: BioMAP Diversity Plus: SAg Assay for CD38 Biomarker Activity (AID 2283087). Conditions: primary human HUVEC with PBMC; actives raise or lower the signal. The procedure, abridged:
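Measures CD38 on a human endothelial/PBMC co-culture driven by SEB and TSST-1, 24 h after compound exposure, using ELISA with fluorescence detection; DMSO defines baseline for bidirectional curve fitting.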

Read-out in experiment [8]: CD40, CD40 (gene 958)
As to the kind of experiment: BSK_SAg_CD40: BioMAP Diversity Plus: SAg Assay for CD40 Biomarker Activity (AID 2283088). Conditions: primary human HUVEC with PBMC; actives raise or lower the signal. The procedure, abridged:
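HUVEC plus PBMC co-culture, superantigen-activated, with CD40 read by ELISA 24 h after dosing. Curves fitted in both directions against DMSO. Overt cytotoxicity checked by parallel SRB total-protein staining.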

Read-out in another experiment: CD69, CD69 (gene 969)
Put plainly: BSK_SAg_CD69: BioMAP Diversity Plus: SAg Assay for CD69 Biomarker Activity (AID 2283089).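 As to AC50: cell surface CD69 protein quantified by ELISA with fluorescence detection.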 Conditions: primary human HUVEC with PBMC; actives raise or lower the signal. The essentials:
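Values derive from bidirectional fitting relative to DMSO vehicle. Cells: umbilical vein endothelium plus peripheral blood mononuclear cells, treated 24 h before fluorescent ELISA for CD69.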

Read-out in experiment [9]: Monocyte Chemoattractant Protein-1 (MCP1), CCL2 (gene 6347)
As to the kind of experiment: BSK_SAg_MCP1: BioMAP Diversity Plus: SAg Assay for Monocyte Chemoattractant Protein-1 (MCP1) Biomarker Activity (AID 2283090). The settings on record: primary human HUVEC with PBMC; actives raise or lower the signal. The essentials: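 Values derive from bidirectional fitting of ELISA-measured MCP1 against DMSO controls. Readings were taken 24 h after dosing human vascular endothelial cells co-cultured with peripheral blood mononuclear cells under superantigen stimulation.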

Experiment [10] in a line: BSK_SAg_Proliferation: Cell Proliferation Assessment in the BioMAP Diversity Plus: SAg Assay (AID 2283095).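 Also: relative cell number as total protein by SRB absorbance in sub-confluent culture.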 Conditions: primary human HUVEC with PBMC. The procedure, abridged: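 HUVEC/PBMC co-culture, 96-well. TCA-fixed (10%), 0.1% SRB stain, A560 at 96 h. Protein content used as viability readout; bidirectional fitting vs DMSO control.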
Experiment [11] is described as follows: BSK_SAg_SRB: Viability Assessment in the BioMAP Diversity Plus: SAg Assay (AID 2283096).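 Also: cells read one day after compound addition; hits may be either gain or loss of signal compared with DMSO.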 Conditions: primary human HUVEC with PBMC. The procedure, abridged: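 This overt-cytotoxicity endpoint quantifies protein in human endothelial/PBMC co-cultures at 24 h using SRB absorbance (560 nm) after trichloroacetic acid fixation. Values reflect signal change from the DMSO negative control, fitted bidirectionally.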

Read-out in experiment [12]: Secreted IgG (sIgG), gene 3500
As to the kind of experiment: BSK_BT_sIgG: BioMAP Diversity Plus: BT Assay for Secreted IgG (sIgG) Biomarker Activity (AID 2284226). Conditions: primary human B cells with PBMC. The essentials: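 Human B cell/PBMC co-culture; compound exposure 24 h; sIgG by ELISA; gain-of-signal fit vs DMSO baseline.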

Experiment [13] in a line: BSK_BT_Bcell_Proliferation: Viability Assessment in the BioMAP Diversity Plus: BT Assay for B cell Proliferation (AID 2284227). The settings on record: primary human B cells with PBMC. The essentials: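 Using a human primary B cell–PBMC co-culture, the assay measures total protein by sulforhodamine B absorbance as a gauge of proliferation after 72 h. Analysis followed the positive fitting direction with DMSO as baseline.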

Read-out in experiment [14]: Interleukin 6 (IL6), IL6 (gene 3569)
As to the kind of experiment: BSK_BT_xIL6: BioMAP Diversity Plus: BT Assay for Interleukin 6 (IL6) Biomarker Activity (AID 2284228). Conditions: primary human B cells with PBMC. The procedure, abridged: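 Human B cell/PBMC co-culture; secreted IL-6 quantified by Luminex xMAP 24 h after chemical dosing, fitted relative to DMSO. Parallel PBMC viability by Alamar Blue after 1 h pretreatment, 20 ng/mL SEB and TSST-1, 90 h incubation.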

Read-out in experiment [15]: Interleukin 17A (IL17A), IL17A (gene 3605)
Put plainly: BSK_BT_xIL17A: BioMAP Diversity Plus: BT Assay for Interleukin 17A (IL17A) Biomarker Activity (AID 2284229). The settings on record: primary human B cells with PBMC. The essentials:
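Co-culture of human B cells and PBMC, dosed for 24 h in 96-well format. Secreted IL-17A measured with Luminex xMAP; gain-direction fitting against DMSO as baseline.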

Read-out in experiment [16]: Vascular cell adhesion molecule 1 (VCAM1), VCAM1 (gene 7412)
Put plainly: BSK_MyoF_VCAM1: BioMAP Diversity Plus: MyoF Assay for Vascular cell adhesion molecule 1 (VCAM1) Biomarker Activity (AID 2284231). The settings on record: primary human lung fibroblasts. The essentials:
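Primary human lung fibroblasts (BioMAP MyoF system) dosed with chemical, VCAM-1 measured by ELISA 24 hours later. Fitted in the positive direction against DMSO; parallel SRB staining assessed cytotoxicity.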

Experiment [17] has as its target human Retinoic Acid Receptor beta (RARb), RARB (gene 5915) (UniProt P10826). Put plainly: ATG_RARb_TRANS: Attagene TRANS-FACTORIAL HepG2 Assay for human Retinoic Acid Receptor beta (AID 2283004; active = hit-call score of the fitted dose curve at least 0.9, where 1 is the maximum). The essentials: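 HepG2 cells were transiently transfected with GAL4-UAS reporter units that report activity of exogenous chimeric NR-Gal4 proteins, then exposed to compound for 24 h. Reporter mRNA was quantified by RT-PCR with capillary electrophoresis fluorescence, as gain of signal over DMSO.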

Experiment [18] can be described thus: BSK_CASM3C_SRB: Viability Assessment in the BioMAP Diversity Plus: CASM3C Assay (AID 2283050). The settings on record: primary human coronary artery smooth muscle cells.

Sequence of Tumor necrosis factor (Homo sapiens) (P01375 whole entry, looked up): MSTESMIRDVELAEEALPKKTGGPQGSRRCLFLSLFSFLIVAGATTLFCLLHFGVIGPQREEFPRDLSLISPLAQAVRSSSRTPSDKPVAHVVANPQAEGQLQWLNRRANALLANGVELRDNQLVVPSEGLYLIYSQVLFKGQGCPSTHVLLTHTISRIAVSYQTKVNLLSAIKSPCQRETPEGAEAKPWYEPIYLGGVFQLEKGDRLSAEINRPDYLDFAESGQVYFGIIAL
Sequence of human Retinoic Acid Receptor beta (RARb), RARB (gene 5915) (P10826 whole entry, looked up, the tested form may be a part): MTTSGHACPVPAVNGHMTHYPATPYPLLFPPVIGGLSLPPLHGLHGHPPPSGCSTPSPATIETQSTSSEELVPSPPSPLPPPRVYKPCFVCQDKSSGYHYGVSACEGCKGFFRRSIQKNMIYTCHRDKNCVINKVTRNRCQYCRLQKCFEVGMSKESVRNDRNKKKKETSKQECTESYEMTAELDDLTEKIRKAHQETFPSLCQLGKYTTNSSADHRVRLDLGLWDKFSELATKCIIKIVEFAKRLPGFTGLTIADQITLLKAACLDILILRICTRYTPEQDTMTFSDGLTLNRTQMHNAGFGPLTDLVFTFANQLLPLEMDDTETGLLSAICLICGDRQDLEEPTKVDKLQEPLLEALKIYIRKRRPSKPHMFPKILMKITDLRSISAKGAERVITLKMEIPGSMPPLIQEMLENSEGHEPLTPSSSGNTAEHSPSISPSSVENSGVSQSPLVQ

Broadly, the AC50 is the midpoint of the concentration-response curve, whichever way the signal moves. As to `CN(C)c1ccc(C(c2ccccc2)c2ccc(N(C)C)cc2)cc1`, the AC50 in experiment [1] is 2.81 µM (active); in experiment [2] it was 13 µM (active); with CD40, CD40 (gene 958) [5] it was 20 µM (active); in experiment [6], 1.6 µM (active); in experiment [7], 4.93 µM (active); with CD38, CD38 (gene 952) it was 20 µM (active). Moreover, the AC50 was 14.2 µM (active) with CD40, CD40 (gene 958) [8]; 20 µM (active) in the experiment with CD69, CD69 (gene 969); 12.9 µM (active) in experiment [9]; 11.7 µM (active) in experiment [10]; 12.6 µM (active) in experiment [11]; 11.8 µM (active) in experiment [12]. The AC50 in experiment [13] was 29 µM (active); in experiment [14], 14.6 µM (active); in [15], 20 µM (active). Besides, the outcome in [3], in experiment [4] and in [16] was inactive.
For the compound `C=C1CC[C@H]2C[C@@H]1C2(C)C`, in [17], the result was inactive.
Take `Cc1cccnc1`: the outcome in experiment [1] was “inactive”; in experiment [2], “inactive”; in experiment [3], “inactive”; in [18], “inactive”; in experiment [4], “inactive”; with CD40, CD40 (gene 958) [5], “inactive”. For the same compound, the outcome was “inactive” in [6]; “inactive” in experiment [7]; “inactive” with CD38, CD38 (gene 952); “inactive” with CD40, CD40 (gene 958) [8]; “inactive” with CD69, CD69 (gene 969); “inactive” in experiment [9]. The result in experiment [10], in experiment [11], in experiment [12], in experiment [13], in experiment [14] and in experiment [15] was inactive. Moreover, the result in experiment [16] was inactive.
As to `[O-][n+]1ccc(Cl)cc1`, in experiment [17], the outcome was inactive.
For the compound `Cc1cc(-n2nc3ccc(Cl)cc3n2)c(O)c(C(C)(C)C)c1`, the compound was classed as inactive in experiment [17], in [1], in experiment [2], in [3], in [18] and in experiment [4]. The outcome was “inactive” with CD40, CD40 (gene 958) [5]; “inactive” in experiment [6]; “inactive” in experiment [7]; “inactive” in the experiment with CD38, CD38 (gene 952); “inactive” with CD40, CD40 (gene 958) [8]; “inactive” with CD69, CD69 (gene 969). The outcome in experiment [9], in experiment [10], in experiment [11], in experiment [12], in experiment [13] and in experiment [14] was inactive. Further, the outcome in [15] and in experiment [16] was inactive.
As to `CCCCCCCCCCC1CO1` (configuration not stated), the AC50 was 14.7 µM (active) in experiment [1]; 37.8 µM (active) in [2]; 31.6 µM (active) in experiment [18]; 30.3 µM (active) in experiment [4]; 30.9 µM (active) in experiment [6]; 32.3 µM (active) in [7]. The AC50 was 20 µM (active) with CD40, CD40 (gene 958) [8]; 36.7 µM (active) with CD69, CD69 (gene 969); 32.5 µM (active) in experiment [10]; 30.7 µM (active) in [16]. Further, the outcome in experiment [3] was “inactive”; in the experiment with CD38, CD38 (gene 952), “inactive”; in [9], “inactive”; in experiment [11] it was “inactive”; in experiment [12] it was “inactive”; in experiment [13] it was “inactive”. Also, the outcome in [14] and in [15] was inactive.
